High-throughput results (PubChem BioAssay)
TEAD-YAP inh = TEAD-YAP interaction inhibition | HEK-TIYL cells, TEAD-Gal4/YAP UAS-luciferase luminescence | inhibition, % at 9.12 µM | 1.4% of 640,000 active | AID 1259422; in the data active = inhibition above about 32%;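 also: 0% = median of test compound wells and 100% = reference inhibitor wells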
MITF inh = human MITF inhibition, primary screen; AID 1259374; AlphaScreen MITF homodimerization, bead proximity signal; 0.91% of 650,000 active; inhibition, % at 2.6 µM; O75030; in the data active = inhibition above about 50%;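 also: 0% = vehicle wells with protein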
GPR151 ag = activates the human receptor GPR151. activation, % at 11.2 µM. PathHunter beta-arrestin GPR151 cells, luminescence. Q8TDV0. 1% of 650,000 active; in the data active = activation above about 4.9%;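 also: 0% = median of compound wells and 100% = cells with positive control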
FBW7 act = human FBW7 E3 ligase activation, primary screen; AlphaScreen FBW7–phospho-cyclin E peptide binding, activator screen; normalized activity (activation), % at 26.1 µM; AID 1259310; 0.13% of 650,000 active; in the data active = normalized activity above about 1.9%;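 also: purified mutant Fbw7 with reduced substrate affinity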
Target sequence (Q969H0 whole entry, looked up): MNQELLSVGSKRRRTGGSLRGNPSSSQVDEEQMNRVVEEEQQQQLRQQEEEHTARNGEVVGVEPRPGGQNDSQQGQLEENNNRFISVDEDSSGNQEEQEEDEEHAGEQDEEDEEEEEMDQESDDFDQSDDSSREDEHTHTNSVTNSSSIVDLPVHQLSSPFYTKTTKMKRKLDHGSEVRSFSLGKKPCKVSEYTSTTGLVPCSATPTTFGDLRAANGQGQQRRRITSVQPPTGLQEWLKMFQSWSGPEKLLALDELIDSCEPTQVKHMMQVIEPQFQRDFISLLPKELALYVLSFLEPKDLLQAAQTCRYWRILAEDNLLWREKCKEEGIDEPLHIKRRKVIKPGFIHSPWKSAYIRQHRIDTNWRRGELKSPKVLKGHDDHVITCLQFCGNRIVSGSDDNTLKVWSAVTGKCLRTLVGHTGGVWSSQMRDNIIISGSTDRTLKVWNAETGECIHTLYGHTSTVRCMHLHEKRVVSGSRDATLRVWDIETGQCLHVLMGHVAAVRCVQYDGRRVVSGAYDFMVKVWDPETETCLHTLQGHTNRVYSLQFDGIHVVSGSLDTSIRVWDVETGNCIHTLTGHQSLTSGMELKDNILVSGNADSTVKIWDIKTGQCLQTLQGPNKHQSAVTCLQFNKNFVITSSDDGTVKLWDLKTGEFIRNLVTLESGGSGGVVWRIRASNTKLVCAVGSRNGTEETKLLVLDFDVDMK
GPR151 conf act = confirmation of human GPR151 activators. GPR151 PathHunter beta-arrestin cells, luminescence, 90 min; % of EA-reagent control over plate median. shares compounds with GPR151 ag. 6,700 tested, under 10 active. AID 1508609. activation, % at 11.2 µM;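 active = mean percent activation across replicates above the confirmation screen cutoff of 4.91%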
GPR119 ag = counter-screen for GPR151 activators: effect on human GPR119; 0.3% of 6,700 active; activation, % at 11.2 µM; GPR119 PathHunter beta-arrestin cells, luminescence, 90 min; 0 = compound-well median, 100 = enzyme-acceptor control; shares compounds with GPR151 ag;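 active = mean percent activation in the counterscreen above 29.09%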;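 also: counterscreen on off-target GPR119 to flag nonselective hits from the GPR151 activator screen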
The depositor's hits bear a star; / = no result given. In the library only some 3.4% were active in any assay of this set; here they are far more common.

SMILES | TEAD-YAP inh | MITF inh | GPR151 ag | FBW7 act | GPR151 conf act | GPR119 ag
COc1ccccc1NC(=O)N1CCCC1C(=O)NCc1ccccc1F (configuration not stated) | 4 | 10 | 1 | 0 | / | /
CC(C)(C)C(=O)OCN1c2nonc2N(COC(=O)C(C)(C)C)c2nonc21 | -1 | -9 | 7.9* | 0 | 0 | 0
COc1ccc(Cl)cc1NC(=O)C(=O)NCc1ccccc1Cl | -16 | -9 | 0 | 0 | / | /
O=c1c2c(-c3ccccc3)csc2nc2c3ccccc3c(NCCCN3CCOCC3)nn12 | -4 | 19 | 0 | 1 | / | /
O=C(O)c1ccc(CS(=O)Cc2ccc(Cl)cc2)o1 (configuration not stated) | -5 | 0 | -2 | 0 | / | /
CC(=O)Nc1sc(N/N=C/c2cccc(Cl)c2)nc1-c1cccs1 | 9 | 9 | 7.5* | 0 | 0 | 4
Cc1sc(NC(=O)c2cc3ccccc3c(=O)o2)c(C(N)=O)c1C | -59 | -11 | -3 | 0 | / | /
COc1cc2nc(=S)n3[nH]c(CCn4c(C)nc5ccccc54)nc3c2cc1OC | -2 | 7 | 5.5* | 0 | 0 | -2
Cc1cc(NC(=O)CSc2nc3ccsc3c(=O)n2-c2ccc(Cl)c(C)c2)no1 | 3 | -2 | 2 | 0 | / | /
O=[N+]([O-])c1ccc(CSc2nnc(Cc3ccccc3)o2)cc1 | 11 | 14 | 0 | 0 | / | /
CCC/C=N/NC(=O)c1ccc(O)cc1 | -18 | 10 | -1 | 0 | / | /
CCOC(=O)CSC1=C(C#N)C(c2ccc(Cl)cc2)CC(=O)N1 (configuration not stated) | -13 | -1 | -1 | 0 | / | /
CCCN(CCC)CCCNC(=O)c1nn(-c2ccc(OCC)cc2)c(=O)c2ccccc12 | -4 | 3 | 8.8* | 0 | 1 | 8
CCN(CC)C(=O)C1CCCN(c2nc(Nc3cc(OC)c(OC)c(OC)c3)c3ncn(C4CCCCC4)c3n2)C1 (configuration not stated) | -13 | 17 | 12* | 0 | -1 | -12
CCOC(=O)c1nn(-c2ccc(Cl)c(Cl)c2)cc1O | -45 | -3 | 2 | 0 | / | /
O=[N+]([O-])c1ccccc1S(=O)(=O)NCc1ccco1 | -23 | 14 | 7.1* | 0 | 0 | 13
COc1cccc(CNC(=O)Nc2ccc(-c3cn[nH]c3)cc2N(C)CCN(C)C)c1 | -2 | 29 | 1 | 1 | / | /
Cc1ccc(OCC(=O)N(C)C2CCCCC2)cc1C | -73 | -5 | 5.0* | 0 | -1 | 7
CCCC(=O)Nc1nn2c(CCC)nnc2s1 | -4 | 0 | 0 | 0 | / | /
Cc1ccccc1S(=O)(=O)Cc1ccc(C(=O)NC2CCCCC2)o1 | 13 | 6 | 7.1* | 0 | 0 | -9
CCOC(=O)N1CCN(C(=O)CN(c2ccccc2Br)S(C)(=O)=O)CC1 | 2 | 14 | 7.6* | 0 | 1 | -5
CCOc1ccc(NC(=O)Nc2nnc(CSCc3ccccc3)s2)cc1 | 12 | 5 | 7.0* | 0 | 1 | 12
COCCn1c(SCC#N)nnc1-c1ccc(O)cc1 | 6 | 9 | 0 | 0 | / | /
CC(=O)Nc1ccc(Nc2ncnc3nc(Nc4ccc(N5CCOCC5)cc4)[nH]c23)cc1 | 0 | 10 | 1 | 0 | / | /
CS(=O)(=O)N(CC(=O)NCCc1ccccc1)c1cccc(Cl)c1 | 4 | -6 | -1 | 0 | / | /
SMILES | TEAD-YAP inh | MITF inh | GPR151 ag | FBW7 act | GPR151 conf act | GPR119 ag
COc1ccc(CCNCc2ccc(-n3ccnc3)cc2)cc1 | -1 | 36 | -1 | 0 | / | /
O=C(C1CCC(CNS(=O)(=O)c2cccc3cccnc23)CC1)N1CCCCCC1 (configuration not stated) | 8 | -4 | 0 | 0 | / | /
COc1ccc(-c2noc(NCc3cccc(Cl)c3)n2)cc1OC | 1 | 14 | 4.9* | 1 | 1 | -7
CCCCN(C)C(=O)c1sc2ncn(Cc3ccccc3F)c(=O)c2c1C | 10 | 22 | 0 | 1 | / | /
CCOc1ccc(C(=O)Nc2nc3c(ccc4ccccc43)s2)cc1 | 0 | 5 | 5.5* | 0 | -1 | -3
O=[N+]([O-])c1ccc(CN2CCN(Cc3cc(Br)ccc3O)CC2)cc1 | 31 | 45 | 6.6* | 0 | 0 | 16
O=C(NCCOc1ccccc1)c1cccc(Nc2ccncc2)n1 | -8 | -8 | 1 | 0 | / | /
